Paper PMC12136788
Where a chain is given by its changes, count along the chain named. Whole data set: some 5,800 sequences, median “enrichment r” near 0.54, cut for the highest 2% near 16. Shown is part of a subset that was picked to be rich in the highest values.

B1: ENSG00000079335:stop:overlap|stop_codon|ENSG00000079335|stop_codon|NA|stop_codon (ssRNA)
RNA: GGGAGUUCUACAGUCCGACGAUCUUGGUGGAAAUCUUUCAAAAACACAAAACAUGGAACGAUUUGGAGAGGUAAGUUUUCCCUAGGAGAUUCUAUCUUCUUAAAACUGAUGUUCUGCAUUUGUUUCUCAGUUGGACCUAUAUACAACAGAGGAUUGAGCAUCA
B2: chr9:34635388:34635489:-|3pUTR|ENSG00000147955|msi1|FALSE|unique (ssRNA)
RNA: GGGAGUUCUACAGUCCGACGAUCGGGAUAUCCAUGCUUAUGUAUCCAAACACAGAGACCCAUGGGAACAAAUGAGACACAUAUAGAUACUGAGACCUGUGUGUACAGUAGGACCAUGCACUCACACCCAUCUGGAGAGGGAGCCAACAGAGGAUUGAGCAUCA
B3: chr12:54350855:54350965:+|3pUTR|ENSG00000111481|msi1|FALSE|unique (ssRNA)
RNA: GGGAGUUCUACAGUCCGACGAUCUUGCCCUGACAUUUUUGUAAAUUCUGUGCCCUUUGCUGUAGCUACACUUCAGAUUAAAGUAGGAGAAAGAAUGUGCUGAGUGUUUUCCUCCCUUUGCCUCUACCUGGCCCUCAUCCCAACCAACAGAGGAUUGAGCAUCA
B4: chr9:86945015:86945116:-|3pUTR|ENSG00000180447|msi1|FALSE|unique (ssRNA)
RNA: GGGAGUUCUACAGUCCGACGAUCUUGGUUUUGGAUAAGUUUGAGCCCUUGACCUUAAUUUCAUUGCUACCACUCUGAUCUCUUAGCACAUUUCUUAGGAUUAAGGGUCCAAAAAUGCUGAUCUAAGGGGUUGCCAUGGUGUUGCAACAGAGGAUUGAGCAUCA
B5: chr5:172042892:172042993:-|3pUTR|ENSG00000072786|msi1|total|mutant (ssRNA)
RNA: GGGAGUUCUACAGUCCGACGAUCGAUUCUCCCGCUUCAACCUUGAGCCGCUGGGACGACAGAUACAUGCUACUGCACCCAGCCCGGUUAAGGUUCUGUAUACUCUGUCUUUCUAAAGCAAUUCCCUGGAAAUUUUCUCAACAUCAACAGAGGAUUGAGCAUCA
B6: chr9:69711526:69711627:-|3pUTR|ENSG00000188647|unk|FALSE|unique (ssRNA)
RNA: GGGAGUUCUACAGUCCGACGAUCGAACUGCUGUAGUCUUCUGCAAUCAGUCUCUGUAUUGGUAUAUCCAGUACUAUCGGGUUUAGGUUCUUUUUAUUUUUCCUUAAAUCUUACUUGUUUCUAGCGUCUUAAGAGUGGUAAUGGCAACAGAGGAUUGAGCAUCA
B7: chr22:49888080:49888186:+|3pUTR|ENSG00000100426|unk|FALSE|unique (ssRNA)
RNA: GGGAGUUCUACAGUCCGACGAUCUGGCUUAUUAACAGGGAAGAAGCUUGUUAUAUUCCAGUUGUAAGAAUAGCCUUAGUGUUUAGAUUUUUUUAUGAUAGGGAAGAUGCGGCCAUCACUGGGAUAUUUUCAAAUCCCAAGGACCAACAGAGGAUUGAGCAUCA
B8: chr19:35555165:35555334:-|CDS|ENSG00000105675|control|control|control (ssRNA)
RNA: GGGAGUUCUACAGUCCGACGAUCGGCCGUCACGGGGGAUGGUGUGAAUGACUCCCCAGCUCUGAAGAAGGCAGACAUCGGAGUAGCCAUGGGCAUCGCUGGCUCAGAUGCUGCCAAAAAUGCAGCUGACAUGAUCCUGCUGGACAACAGAGGAUUGAGCAUCA
B9: chr7:39987650:39987751:+|CDS|ENSG00000065883|unk|total|mutant (ssRNA)
RNA: GGGAGUUCUACAGUCCGACGAUCUCCCGGCAUUCAAGAUCUCGCCGCAGGCACAGAUUGUCCCGAUCCAGAAGUCGUCAUUCCCGUAUUUCUCCCCGCACACUAACUCUGAAGAGCCGCCUGGCAGCUGAAUUGAACAAGAAUCAACAGAGGAUUGAGCAUCA
B10: chr11:69653362:69653473:+|3pUTR|ENSG00000110092|msi1_unk|FALSE|overlapping (ssRNA)
RNA: GGGAGUUCUACAGUCCGACGAUCACUGCCAUGUACUAGUUUUAGUUUUCUCUUAGAACAUUGUAUUACAGAUGCCUUUUUUGUAGUUUUUUUUUUUUUUAUGUGAUCAAUUUUGACUUAAUGUGAUUACUGCUCUAUUCCAAACAACAGAGGAUUGAGCAUCA
B11: chr7:158734047:158734148:-|3pUTR|ENSG00000117868|msi1_unk|FALSE|overlapping (ssRNA)
RNA: GGGAGUUCUACAGUCCGACGAUCCUACCCGGAACACACCCUCUCACAGACGUACCAAUGUUAUUUUUAUAAUUUCAUGGAUUUAGUUAUACAUACCUUAAUAGUUUUAUAAAAUUGUUGACAUUUCAGGCAAAUUUGGCCAAUCAACAGAGGAUUGAGCAUCA
B12: chr21:25881503:25881610:-|3pUTR|ENSG00000142192|msi1_unk|FALSE|overlapping (ssRNA)
RNA: GGGAGUUCUACAGUCCGACGAUCACAAACCCGUUUUAUGAUUUACUCAUUAUCGCCUUUUGACAGCUGUGCUGUAACACAAGUAGAUGCCUGAACUUGAAUUAAUCCACACAUCAGUAAUGUAUUCUAUCUCUCUUUACAUUUCAACAGAGGAUUGAGCAUCA
B13: chr2:165880514:165880799:-|CDS|ENSG00000123607|control|control|control (ssRNA)
RNA: GGGAGUUCUACAGUCCGACGAUCGAUGGCAUGGAAAUAUAGCAAUCGGACAAAUCCGGCAGUAGGUGAGUUUGGCAAUCACCUAGAUUUUUCACAGAAAAAUUAUGUUGUAUUUAUUAAUUUUCAUUUAAAUGCAUUUGAUUUCAACAGAGGAUUGAGCAUCA
B14: chr7:158734047:158734148:-|3pUTR|ENSG00000117868|msi1_unk|total|mutant (ssRNA)
RNA: B11 RNA with U83C, A84C, U101C, A102C
B15: chr1:6224442:6224573:-|3pUTR|ENSG00000116237|msi1_unk|total|mutant (ssRNA)
RNA: GGGAGUUCUACAGUCCGACGAUCCUAUACAAUUUUAAAAAUACUUCCUCACCGGAUGCUUUGGCCCUUCAUCUAUUUAAUCACCGCUACAUACCUAUUUUUUAUAAGCCGCAGUACACAUUCAAAGGGGUAUUCCCCGCUCAACAACAGAGGAUUGAGCAUCA
B16: chrX:129805617:129805718:-|3pUTR|ENSG00000188706|msi1|FALSE|unique (ssRNA)
RNA: GGGAGUUCUACAGUCCGACGAUCUCUUUUCCCAUUAGAUAUAUGUAAGUAGUUGUAGUAGAGAUAAUAAUUGACAUUUCUCGUAGACUACCCAGAAACUUUUUUAAUACCUGUGCCAUUCUCAAUAAGAAUUUAUGAGAUGCCCAACAGAGGAUUGAGCAUCA
B17: chr19:9526975:9527076:-|3pUTR|ENSG00000130818|unk|total|mutant (ssRNA)
RNA: GGGAGUUCUACAGUCCGACGAUCCCUCUCAGACCUUCCAUCAUUACUAUAUUUCACUUUUAUGCCUAUAAACACACACAAAUCCGCAUAUGUAAUCUAAUACAUUGCCGCUAUUUUUCAGAAGUUAUCAGAUCAAUUAAGUAUCAACAGAGGAUUGAGCAUCA
B18: chrX:129805617:129805718:-|3pUTR|ENSG00000188706|msi1|total|mutant (ssRNA)
RNA: B16 RNA with U35C, A36C, U49C, A50C, U55C, A56C, U58C, A59C, U83C, A84C
B19: chr1:6224442:6224573:-|3pUTR|ENSG00000116237|msi1_unk|FALSE|overlapping (ssRNA)
RNA: B15 RNA with C51U, C52A, C83U, C84A, C108U, C109A, C136U, C137A
B20: chr12:68839811:68839877:+|CDS_3pUTR|ENSG00000135679|msi1_unk|FALSE|overlapping (ssRNA)
RNA: GGGAGUUCUACAGUCCGACGAUCAUAAGCCCUGCCCAGUAUGUAGACAACCAAUUCAAAUGAUUGUGCUAACUUAUUUCCCCUAGUUGACCUGUCUAUAAGAGAAUUAUAUAUUUCUAACUAUAUAACCCUAGGAAUUUAGACCAACAGAGGAUUGAGCAUCA
B21: chr11:69653362:69653473:+|3pUTR|ENSG00000110092|msi1_unk|total|mutant (ssRNA)
RNA: B10 RNA with U36C, A37C, U42C, A43C, U53C, A54C, U83C, A84C

These binders were tested against MSI1 full-length (mouse, UniProt Q61474 1-362) (assay: nsRBNS (natural sequence RNA bind-n-seq); RBNS binding buffer (assumed for nsRBNS): 25 mM Tris pH 7.5, 150 mM KCl, 3 mM MgCl2, 0.01% Triton X-100, 500 ug/ml BSA, 20 U/ml SUPERase-In, 4 C; UNK is unkempt and MSI1 is Musashi-1; names of the RNAs are library labels; protein concentration not given here; high values mean tight binding).
Sequence of MSI1 full-length (Q61474 whole entry): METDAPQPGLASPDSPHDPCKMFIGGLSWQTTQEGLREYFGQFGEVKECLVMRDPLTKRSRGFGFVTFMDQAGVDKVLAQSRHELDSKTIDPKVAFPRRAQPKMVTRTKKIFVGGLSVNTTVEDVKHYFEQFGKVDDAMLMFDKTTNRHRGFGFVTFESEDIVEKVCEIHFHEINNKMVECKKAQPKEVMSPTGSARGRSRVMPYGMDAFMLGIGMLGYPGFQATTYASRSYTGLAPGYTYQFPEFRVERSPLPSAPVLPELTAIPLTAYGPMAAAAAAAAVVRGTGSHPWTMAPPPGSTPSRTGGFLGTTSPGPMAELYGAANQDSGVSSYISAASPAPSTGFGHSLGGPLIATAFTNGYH
B1 was tested, and the binding signal was 4.56 enrichment R.
For B2, the binding signal was 0.728 enrichment R.
Binder B3 has a binding signal of 0.649 enrichment R.
Work on B4 yielded a binding signal of 0.273 enrichment R.
Work on B5 yielded a binding signal of 0.391 enrichment R.
Work on B6 yielded a binding signal of 3.44 enrichment R.
For B7, the binding signal was 11.3 enrichment R.
B8 was tested, and the binding signal was 0.465 enrichment R.
B9 showed a binding signal of 0.458 enrichment R.
In the case of B10, the binding signal is reported as 32.9 enrichment R.
Binder B11 has a binding signal of 20.8 enrichment R.
B12 gave a binding signal of 0.949 enrichment R.
In the case of B13, the binding signal is reported as 0.379 enrichment R.
Binder B14 has a binding signal of 0.582 enrichment R.
For B15, the binding signal was 18.3 enrichment R.
Binder B16 has a binding signal of 71.9 enrichment R.
B17 showed a binding signal of 9.57 enrichment R.
For B18, the binding signal was 0.608 enrichment R.
Binder B19 has a binding signal of 7.66 enrichment R.
B20 gave a binding signal of 3.21 enrichment R.
Binder B21 has a binding signal of 1.65 enrichment R.
